PubChem BioAssay (NCI)
About 79,000 compounds went through this panel and 15% of them were active in at least one assay; those are over-represented in the sample as a whole. A number with no mark means an inactive call. The source made the active and inactive calls. No stated cut-off is given here; in the data, active means growth inhibition above about 70%; inactive means the rest.

Assays:
[1] = NCI Yeast Anticancer Drug Screen. Data for the rad50 strain (AID 155);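 further: 0% = growth of vehicle-only cultures of the same strain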; conditions: S. cerevisiae rad50 strain growth inhibition, hits give high values
How it was run: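 Vehicle-treated cultures provide the reference for the growth inhibition reported for compound-exposed, repair-deficient yeast.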

[2] = NCI Yeast Anticancer Drug Screen. Data for the mec2-1 strain (AID 157); conditions: S. cerevisiae mec2-1 strain, hits give high values
How it was run: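 mec2-1 yeast strain, carrying an alteration in DNA damage repair or cell cycle control, was exposed to compounds; growth inhibition was measured relative to vehicle-treated controls.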

[3] = NCI Yeast Anticancer Drug Screen. Data for the sgs1 mgt1 strain (AID 161);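 further: 0% = growth of cultures given vehicle only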; conditions: S. cerevisiae sgs1 mgt1 strain, hits give high values
How it was run: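 This yeast growth screen uses a strain with defined DNA-repair lesions; compound-treated growth is compared with vehicle-treated growth.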

[4] = NCI Yeast Anticancer Drug Screen. Data for the cln2 rad14 strain (AID 165);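 further: 0% = growth equal to vehicle treated cultures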; conditions: S. cerevisiae cln2 rad14 strain, hits give high values
How it was run: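 Yeast carrying cln2 and rad14 alterations (cell cycle control and DNA damage repair) were exposed to compounds. Growth inhibition was measured against vehicle-treated controls.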

[5] = NCI Yeast Anticancer Drug Screen. Data for the bub3 strain (AID 167); conditions: S. cerevisiae bub3 mutant strain, hits give high values
How it was run: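 Mutant yeast screening strain plus compound; vehicle-treated cultures serve as the 0% inhibition reference.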

[6] = NCI Yeast Anticancer Drug Screen. Data for the mlh1 rad18 strain (AID 175); conditions: S. cerevisiae mlh1 rad18 strain growth inhibition, hits give high values
How it was run: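 Growth inhibition of the yeast strain was measured after compound exposure and expressed relative to vehicle-treated controls. The strain carries defined defects in DNA damage repair.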

[7] = at 5.0 µM (retest, dose inferred, filed as 0.5)
[8] = at 50.0 µM (retest, dose inferred, filed as 5.0)

Compound | growth inhibition [1, 7] | growth inhibition [1, 8] | growth inhibition ([1]; at 50.0 µM) | growth inhibition [2, 7] | growth inhibition [2, 8] | growth inhibition ([2]; at 50.0 µM) | growth inhibition [3, 7] | growth inhibition [3, 8] | growth inhibition ([3]; at 50.0 µM) | growth inhibition [4, 7] | growth inhibition [4, 8] | growth inhibition ([4]; at 50.0 µM) | growth inhibition [5, 7] | growth inhibition [5, 8] | growth inhibition ([5]; at 50.0 µM) | growth inhibition [6, 7] | growth inhibition [6, 8] | growth inhibition ([6]; at 50.0 µM)
O=C1c2ccccc2C(=O)c2c(NCCNCCO)ccc(O)c21 | 37% | 93% (active) | 85% (active) | 19% | 94% (active) | 84.7% (active) | 51% | 91% (active) | 86.5% (active) | 53% | 60% | 49.7% | 44% | 86% (active) | 85.3% (active) | 24% | 88% (active) | 85.8% (active)
CC(NNC(=S)N1CC2CCC(CC2)C1)c1nccc2ccccc12 (stereo not given) | 98% (active) | 96% (active) | 98.7% (active) | 98% (active) | 96% (active) | 99% (active) | 98% (active) | 96% (active) | 99% (active) | 97% (active) | 95% (active) | 98.3% (active) | 97% (active) | 94% (active) | 99% (active) | 98% (active) | 96% (active) | 99.1% (active)
Cc1cccc2c1nc1ccccc1[n+]2C | -2% | 97% (active) | 98.3% (active) | 7% | 97% (active) | 97.7% (active) | -2% | 97% (active) | 98.5% (active) | 2% | 96% (active) | 87.8% (active) | -2% | 91% (active) | 98.2% (active) | 6% | 95% (active) | 97.5% (active)
C1CCC(C2=NC3CCCCC3SC2)CC1 (stereo not given) | 5% | 98% (active) | 92.2% (active) | -16% | 99% (active) | 93.5% (active) | 5% | 86% (active) | 93.9% (active) | 10% | 96% (active) | 90.1% (active) | 6% | 98% (active) | 92.1% (active) | -20% | 98% (active) | 91.2% (active)
NC(CCCCCC(N)C(=O)O)C(=O)O (stereo not given) | -165% | -146% | 15.1% | -50% | -54% | 9.1% | -66% | -66% | 14.9% | -60% | -83% | 76.8% (active) | -67% | -71% | 18.8% | -241% | -121% | 3.05%
N#CC(Nc1cccc(C(F)(F)F)c1)c1ccccc1C(F)(F)F (stereo not given) | -4% | 97% (active) | 86% (active) | 3% | 97% (active) | 92% (active) | -11% | 97% (active) | 90.1% (active) | 25% | 46% | 89% (active) | 10% | 97% (active) | 90.5% (active) | -12% | 98% (active) | 84.8% (active)
CN1C(=O)CCCCCCCCCCSc2ccccc21 | 7% | 97% (active) | 99% (active) | 8% | 99% (active) | 99% (active) | 4% | 97% (active) | 99.2% (active) | 7% | 99% (active) | 96.7% (active) | 16% | 98% (active) | 98.3% (active) | 6% | 98% (active) | 98.8% (active)
CCCCCCCCCCCCCCC[N+]1(CC)CCCCC1 | 99% (active) | 99% (active) | 90.3% (active) | 97% (active) | 99% (active) | 90.8% (active) | 99% (active) | 99% (active) | 91.7% (active) | 99% (active) | 99% (active) | 90% (active) | 98% (active) | 99% (active) | 90.5% (active) | 98% (active) | 99% (active) | 89.2% (active)
CC(C)C(=O)N1Cc2cc(Cl)cc(Cl)c2OC(=O)c2ccccc21 | 18% | 3% | 71% (active) | -1% | 17% | 36.1% | -13% | 3% | 43.6% | 32% | 47% | 48.7% | 19% | 28% | 52.9% | 4% | 11% | 57.9%
O=C(O)C(=O)Cc1ccccc1[N+](=O)[O-] | -3% | 36% | 75.4% (active) | 1% | 1% | 4.9% | -3% | 28% | 68.3% | 1% | 3% | -18.6% | -10% | 10% | 20.5% | -2% | 24% | 68.2%
